In PubChem BioAssay one finds composite z-score and z-score data, which are given here for five compounds.

Structures are written as SMILES. The source made the active and inactive calls.

Test [1] concerns PRMT1 (protein arginine N-methyltransferase 1). The test is described as follows: PRMT1 binders on small-molecule microarrays, primary screen, biochemical, small-molecule microarray, 635 nm fluorescence (AID 1088).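 Note: binding of Prmt1 protein to compounds spotted on small-molecule microarray slides.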 Particulars: small-molecule microarray binding, higher = more signal.
Test [2] is described as follows: yeast growth modulation, basal conditions, primary screen, YJM789 clinical isolate, OD600, 24 h (AID 1089).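 Note: growth of clinical yeast isolate S. cerevisiae YJM 789 seeded 1000 cells per well; test concentration not given here.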 Particulars: S. cerevisiae YJM789 growth, higher = more signal, called active from +8 up or from −8 down.
Test [3] is described as follows: fission yeast growth modulation, primary screen, strain 972, OD600, 24 h, no modulator (AID 1090).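 Note: basal condition with compound alone and no growth modifier present; test concentration not given here.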 Particulars: S. pombe 972 growth, higher = more signal, called active from +8 up or from −8 down.
Test [4] can be described thus: S. cerevisiae growth modulation with rapamycin, primary screen, strain BY4716, OD600, 96 h (AID 1091). Note: test concentration not given here. The note with it: higher = more signal, called active from +8 up or from −8 down.
Test [5] deals with Torsin-1A-interacting protein 2 (Homo sapiens) (UniProt Q8NFQ8). Kind of test: LULL1 binders on small-molecule microarray, primary screen, cell lysate, human LULL1 lysate, 635/667 nm fluorescence (AID 1092).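 Note: probe is lysate of COS7 cells overexpressing human LULL1; score merges per-feature 667 nm fluorescence with signal-to-noise.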 The note with it: hLULL1 lysate binding, 635 nm fluorescence, higher = more signal.
Chain of Torsin-1A-interacting protein 2 (Homo sapiens) (Q8NFQ8 whole entry, looked up): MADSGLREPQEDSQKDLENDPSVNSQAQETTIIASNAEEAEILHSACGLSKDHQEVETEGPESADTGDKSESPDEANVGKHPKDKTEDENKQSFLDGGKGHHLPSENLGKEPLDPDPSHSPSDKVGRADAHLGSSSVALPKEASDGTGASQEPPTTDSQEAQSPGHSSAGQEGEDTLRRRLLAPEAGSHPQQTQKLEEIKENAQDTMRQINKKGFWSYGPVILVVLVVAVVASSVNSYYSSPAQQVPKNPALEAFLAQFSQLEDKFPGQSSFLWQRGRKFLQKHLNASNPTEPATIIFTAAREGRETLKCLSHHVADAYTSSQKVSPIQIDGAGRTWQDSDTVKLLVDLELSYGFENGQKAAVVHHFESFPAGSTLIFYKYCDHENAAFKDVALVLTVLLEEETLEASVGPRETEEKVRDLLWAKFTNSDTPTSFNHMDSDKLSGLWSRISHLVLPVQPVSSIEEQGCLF
The nature of test [6]: E. coli growth modulation, two-sided OD650, primary screen, E. coli filamentation project, strain DRC41, 24 h (AID 1093).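 Note: MC1000 strain lacking acrAB efflux and sulA so SOS filamentation is blocked; test concentration not given here.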 Particulars: OD650, 24 h, higher = more signal, called active from +8 up or from −8 down.
The nature of test [7]: small-molecule microarray binders of probe aLefty2, primary screen, biochemical, biotinylated probe, 635/667 nm fluorescence (AID 1094).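 Note: score merges spot fluorescence near 667 nm with spot signal-to-noise ratio.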 Particulars: higher = more signal.
In test [8] the test system is Noggin (protein binding on small-molecule microarray). The test is described as follows: Noggin binders on small-molecule microarray, primary screen, biochemical, 635/667 nm fluorescence (AID 1095).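 Note: score merges 667 nm feature fluorescence with signal to noise over triplicate slides.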 The note with it: 635 nm fluorescence, higher = more signal.
The target of test [9] is Neurogenic locus notch homolog protein 3 (Homo sapiens) (UniProt Q9UM47). Kind of test: NOTCH3 binders on small-molecule microarray, primary screen, biochemical, 635/667 nm fluorescence (AID 1096). The note with it: NOTCH3 binding, 635 nm fluorescence, higher = more signal.
Chain of Neurogenic locus notch homolog protein 3 (Homo sapiens) (Q9UM47 whole entry, looked up): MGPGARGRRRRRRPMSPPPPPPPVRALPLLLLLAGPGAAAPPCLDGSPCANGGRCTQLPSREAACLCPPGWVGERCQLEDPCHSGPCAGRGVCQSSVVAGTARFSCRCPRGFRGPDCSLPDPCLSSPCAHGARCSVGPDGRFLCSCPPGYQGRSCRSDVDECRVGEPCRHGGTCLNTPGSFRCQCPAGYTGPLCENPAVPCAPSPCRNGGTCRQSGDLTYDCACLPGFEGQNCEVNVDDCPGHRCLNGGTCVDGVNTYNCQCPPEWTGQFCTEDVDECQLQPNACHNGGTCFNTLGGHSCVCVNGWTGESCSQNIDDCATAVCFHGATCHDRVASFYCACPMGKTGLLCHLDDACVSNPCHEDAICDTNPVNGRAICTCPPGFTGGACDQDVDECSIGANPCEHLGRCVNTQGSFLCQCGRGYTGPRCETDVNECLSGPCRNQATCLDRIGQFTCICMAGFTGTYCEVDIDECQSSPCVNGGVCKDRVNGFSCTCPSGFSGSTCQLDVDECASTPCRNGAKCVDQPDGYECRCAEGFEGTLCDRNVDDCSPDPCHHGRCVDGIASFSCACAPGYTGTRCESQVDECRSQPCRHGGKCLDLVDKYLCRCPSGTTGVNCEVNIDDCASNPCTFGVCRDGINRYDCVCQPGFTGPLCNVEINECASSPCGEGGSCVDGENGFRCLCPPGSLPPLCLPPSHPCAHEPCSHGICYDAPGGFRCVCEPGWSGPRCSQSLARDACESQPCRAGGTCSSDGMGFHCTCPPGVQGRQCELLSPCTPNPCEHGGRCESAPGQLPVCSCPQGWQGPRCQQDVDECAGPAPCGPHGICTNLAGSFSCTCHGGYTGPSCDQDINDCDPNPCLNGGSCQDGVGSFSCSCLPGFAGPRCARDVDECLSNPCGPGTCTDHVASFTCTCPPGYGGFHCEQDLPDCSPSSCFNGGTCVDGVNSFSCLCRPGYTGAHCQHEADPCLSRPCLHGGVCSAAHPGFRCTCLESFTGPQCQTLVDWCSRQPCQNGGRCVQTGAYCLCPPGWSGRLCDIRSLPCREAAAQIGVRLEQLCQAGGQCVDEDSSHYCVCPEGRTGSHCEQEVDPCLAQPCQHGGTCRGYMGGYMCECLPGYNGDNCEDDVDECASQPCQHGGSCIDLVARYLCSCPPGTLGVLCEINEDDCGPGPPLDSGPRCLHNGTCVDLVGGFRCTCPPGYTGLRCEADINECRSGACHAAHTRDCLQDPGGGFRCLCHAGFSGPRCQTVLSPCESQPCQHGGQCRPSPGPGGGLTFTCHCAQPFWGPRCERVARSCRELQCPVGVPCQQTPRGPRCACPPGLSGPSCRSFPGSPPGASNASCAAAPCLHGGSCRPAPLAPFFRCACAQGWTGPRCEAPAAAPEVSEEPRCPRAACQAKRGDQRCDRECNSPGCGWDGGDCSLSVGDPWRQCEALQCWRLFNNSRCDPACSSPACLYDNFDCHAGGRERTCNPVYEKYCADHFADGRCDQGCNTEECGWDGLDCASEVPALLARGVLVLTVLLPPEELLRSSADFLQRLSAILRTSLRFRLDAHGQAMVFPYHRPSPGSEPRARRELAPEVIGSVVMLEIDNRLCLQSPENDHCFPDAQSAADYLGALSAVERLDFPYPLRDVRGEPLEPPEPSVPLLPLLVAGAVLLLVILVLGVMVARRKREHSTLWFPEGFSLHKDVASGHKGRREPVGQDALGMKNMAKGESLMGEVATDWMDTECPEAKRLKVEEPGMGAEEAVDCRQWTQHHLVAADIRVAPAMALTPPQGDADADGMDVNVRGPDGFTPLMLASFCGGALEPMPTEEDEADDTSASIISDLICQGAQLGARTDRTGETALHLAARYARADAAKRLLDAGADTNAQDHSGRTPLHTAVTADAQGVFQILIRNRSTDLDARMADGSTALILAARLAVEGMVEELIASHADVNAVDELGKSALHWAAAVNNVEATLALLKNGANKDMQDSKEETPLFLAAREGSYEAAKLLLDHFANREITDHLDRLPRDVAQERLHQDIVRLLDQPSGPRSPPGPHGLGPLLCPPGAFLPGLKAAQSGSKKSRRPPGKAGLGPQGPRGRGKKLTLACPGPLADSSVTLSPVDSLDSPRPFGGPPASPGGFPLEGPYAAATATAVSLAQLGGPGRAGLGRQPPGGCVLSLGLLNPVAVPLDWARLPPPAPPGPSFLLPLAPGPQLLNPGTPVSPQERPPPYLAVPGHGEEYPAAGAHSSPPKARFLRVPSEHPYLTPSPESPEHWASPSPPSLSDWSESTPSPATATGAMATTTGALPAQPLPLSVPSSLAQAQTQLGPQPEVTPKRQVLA
Test [10] can be described thus: small-molecule microarray binders of probe aEGFR, primary screen, biochemical, biotinylated probe, 635/667 nm fluorescence (AID 1097).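 Note: probe is a biotinylated anti-EGFR antibody binding compounds printed on slides; score combines fluorescence near 667 nm and signal to noise of each spot.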 Particulars: higher = more signal.
The test system of test [11] is Plasmodium falciparum Sir2 (PF13_0152, Sir2A). Kind of test: pfSir2 binders on small-molecule microarrays, primary screen, biochemical, small-molecule microarray, 635 nm fluorescence (AID 1098).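 Note: score merges spot fluorescence intensity with its signal-to-noise ratio.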 Particulars: small-molecule microarray binding, fluorescence 635 nm; higher = more signal.
Test [12] in a line: small-molecule microarray binders of probe aDKK1, primary screen, biochemical, biotinylated probe, 635/667 nm fluorescence (AID 1099).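 Note: score merges 667nm spot fluorescence with signal to noise across triplicate slides; reference of the scale not given here.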 The note with it: higher = more signal.
The nature of test [13]: small-molecule microarray binders of probe aCHRDL2, primary screen, biochemical, biotinylated probe, 635/667 nm fluorescence (AID 1100). Particulars: higher = more signal.
Test [14] is described as follows: splicing luciferase reporter signal modulators, primary screen, spliceosome inhibition project, cell-based, HEK293, splice +/- reporter (AID 1101).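 Note: HEK293 cells carrying a splicing-competent luciferase reporter gene; test concentration not given here.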 The note with it: luminescence, 24 h, higher = more signal, called active from +8 up or from −8 down.
Test [15] concerns the target Fibroblast growth factor 10 (Homo sapiens) (UniProt O15520). Kind of test: FGF10 binders on small-molecule microarrays, primary screen, biochemical, small-molecule microarray, 635 nm fluorescence (AID 1102). The note with it: FGF10 binding, fluorescence 635 nm, higher = more signal.
The subject of test [16] is glycogen synthase kinase-3 (GSK3A per assay name; protocol says GSK3B). The test is described as follows: GSK3 binders on small-molecule microarrays, primary screen, biochemical, small-molecule microarray, 635 nm fluorescence, GSK3A (AID 1103). Note: the record names both GSK3A and GSK3B. The note with it: small-molecule microarray binding, fluorescence 635 nm; higher = more signal.
Test [17] deals with Epidermal growth factor receptor (Homo sapiens) (UniProt P00533). Kind of test: EGFR binders on small-molecule microarrays, primary screen, biochemical, small-molecule microarray, 635 nm fluorescence (AID 1104).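 Note: score merges 667 nm emission intensity with spot signal to noise over triplicate slides.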 The note with it: EGFR binding, higher = more signal.
Chain of Epidermal growth factor receptor (Homo sapiens) (P00533 whole entry, looked up): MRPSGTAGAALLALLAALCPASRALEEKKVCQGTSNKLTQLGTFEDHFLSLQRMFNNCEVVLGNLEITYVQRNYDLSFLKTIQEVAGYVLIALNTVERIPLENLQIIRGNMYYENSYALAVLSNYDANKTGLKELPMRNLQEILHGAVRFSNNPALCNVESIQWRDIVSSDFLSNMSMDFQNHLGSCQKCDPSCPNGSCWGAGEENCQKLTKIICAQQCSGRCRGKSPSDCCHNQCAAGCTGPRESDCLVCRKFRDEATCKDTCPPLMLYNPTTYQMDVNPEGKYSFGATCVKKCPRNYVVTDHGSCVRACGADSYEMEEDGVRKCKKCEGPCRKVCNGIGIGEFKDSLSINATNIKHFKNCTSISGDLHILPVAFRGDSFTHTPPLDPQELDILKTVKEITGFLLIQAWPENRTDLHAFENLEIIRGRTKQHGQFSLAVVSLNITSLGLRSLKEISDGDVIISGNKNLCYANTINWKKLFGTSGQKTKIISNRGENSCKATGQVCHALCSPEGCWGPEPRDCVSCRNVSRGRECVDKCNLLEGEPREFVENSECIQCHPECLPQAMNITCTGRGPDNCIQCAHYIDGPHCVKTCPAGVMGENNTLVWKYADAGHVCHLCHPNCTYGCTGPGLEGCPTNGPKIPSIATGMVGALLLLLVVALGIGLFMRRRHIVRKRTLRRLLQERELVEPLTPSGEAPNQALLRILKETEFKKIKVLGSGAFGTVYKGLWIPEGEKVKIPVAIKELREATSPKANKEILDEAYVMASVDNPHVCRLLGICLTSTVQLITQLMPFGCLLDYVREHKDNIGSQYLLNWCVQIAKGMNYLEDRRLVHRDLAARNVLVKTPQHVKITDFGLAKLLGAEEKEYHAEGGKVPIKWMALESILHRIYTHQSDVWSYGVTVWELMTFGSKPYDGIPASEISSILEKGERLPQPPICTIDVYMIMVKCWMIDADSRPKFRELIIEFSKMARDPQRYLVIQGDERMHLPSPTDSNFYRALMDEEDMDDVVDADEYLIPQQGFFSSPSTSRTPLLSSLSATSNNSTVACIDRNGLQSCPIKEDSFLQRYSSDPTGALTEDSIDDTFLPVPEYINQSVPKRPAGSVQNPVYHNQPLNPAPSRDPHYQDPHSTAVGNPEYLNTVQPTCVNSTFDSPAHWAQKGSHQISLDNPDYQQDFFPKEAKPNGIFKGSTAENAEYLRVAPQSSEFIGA
The target in test [18] is Follistatin-related protein 3 (Homo sapiens) (UniProt O95633). The test is described as follows: FSTL3 binders on small-molecule microarrays, primary screen, biochemical, small-molecule microarray, 635 nm fluorescence (AID 1105).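 Note: score merges emission near 667 nm and signal to noise per printed spot across three slides.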 The note with it: FSTL3 binding, higher = more signal.
Chain of Follistatin-related protein 3 (Homo sapiens) (O95633 whole entry, looked up): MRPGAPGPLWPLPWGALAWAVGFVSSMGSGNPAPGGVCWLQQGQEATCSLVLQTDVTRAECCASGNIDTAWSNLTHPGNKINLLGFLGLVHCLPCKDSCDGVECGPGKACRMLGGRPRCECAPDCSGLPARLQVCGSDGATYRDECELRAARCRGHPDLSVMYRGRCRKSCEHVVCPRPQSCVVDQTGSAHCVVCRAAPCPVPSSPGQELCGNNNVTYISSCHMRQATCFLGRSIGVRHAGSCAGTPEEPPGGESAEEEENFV
For test [19], the target named is Dickkopf-related protein 1 (Homo sapiens) (UniProt O94907). Kind of test: DKK1 binders on small-molecule microarrays, primary screen, biochemical, small-molecule microarray, 635 nm fluorescence scan (AID 1106).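 Note: score merges emission near 667 nm with signal to noise over three replicate slides.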 The note with it: DKK1 binding, higher = more signal.
Chain of Dickkopf-related protein 1 (Homo sapiens) (O94907 whole entry, looked up): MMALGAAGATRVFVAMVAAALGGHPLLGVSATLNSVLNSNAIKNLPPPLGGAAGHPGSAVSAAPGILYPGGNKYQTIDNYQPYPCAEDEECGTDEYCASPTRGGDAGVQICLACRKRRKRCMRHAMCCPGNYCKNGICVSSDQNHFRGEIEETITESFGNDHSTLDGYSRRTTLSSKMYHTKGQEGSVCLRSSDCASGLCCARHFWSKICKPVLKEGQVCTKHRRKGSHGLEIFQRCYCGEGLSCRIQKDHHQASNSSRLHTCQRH
The subject of test [20] is Inhibin beta A chain (activin A). The test is described as follows: INHBA (activin A) binders on microarrays, primary screen, biochemical, small-molecule microarray, 635 nm fluorescence scan (AID 1107).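 Note: mouse activin A protein probed at 4.33 µg/mL on printed slides; score merges bound-protein fluorescence near 667 nm with spot signal-to-noise.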 The note with it: small-molecule microarray binding, higher = more signal.

Chain of Fibroblast growth factor 10 (Homo sapiens) (O15520 whole entry, looked up): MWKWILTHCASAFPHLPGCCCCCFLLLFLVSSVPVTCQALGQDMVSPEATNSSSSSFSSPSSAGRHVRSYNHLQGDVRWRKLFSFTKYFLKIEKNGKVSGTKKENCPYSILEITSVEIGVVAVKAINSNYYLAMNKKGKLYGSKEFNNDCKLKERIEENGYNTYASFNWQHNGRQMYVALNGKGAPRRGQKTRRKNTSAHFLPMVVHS

On to `COCCOC(=O)N1C(=O)[C@@]2(c3cc(C#Cc4ccc(OC)cc4)ccc31)[C@H](c1ccccc1OCCO)N1[C@H](c3ccccc3)[C@H](c3ccccc3)OC(=O)[C@H]1[C@@H]2C(=O)N1CCCCCCC1`, for which the composite z-score in test [1] was determined as 1.27; in test [5], 3.85; in test [7], 1.71; in test [8], 1.97; in test [9] it was 0.841; in test [10] it was 1.17. Further, the composite z-score in [11] worked out at 1.2; in test [12], 2.8; in test [13] it was 1.79; in test [15], 1.29; in [16], 1.34; in test [17], 1.49. Also, the figures for the composite z-score in test [18], in test [19] and in [20] were 1.61, 2.12 and 1.91, respectively. The z-score is -1.44 (inactive) in [2]; 0.423 (inactive) in test [3]; 3.91 (inactive) in test [4]; 1.53 (inactive) in test [6]; -1.38 (inactive) in test [14].

As for `NC(=O)N1C(=O)C2C(C1=O)C1C=C(CCCO)C2C(c2cccs2)N1Cc1cccc(OC(F)(F)F)c1` (stereo not given), the composite z-score in test [1] was 1.2; in test [5], 1.77; in test [7] it was -0.123; in test [8], 0.329; in test [9], 0.511; in test [10] it was 0.0625. Further, the composite z-score in test [11] was 1.41; in test [12], -0.0349; in [13], -0.123; in [15], 0.493; in [16], 0.177; in test [17], 0.121. Moreover, the composite z-score in [18] was 0.211; in test [19], -0.184; in test [20] it was 0.944. Besides, the z-score was -0.367 (inactive) in [2]; -1.7 (inactive) in test [3]; -0.967 (inactive) in [4]; 0.56 (inactive) in test [6]; 0.23 (inactive) in test [14].

For the compound `COC(=O)c1c(CC[C@@H](CO)NC(=O)N2CCC[C@H]2Cn2cc(Cc3ccccc3)nn2)oc(C(C)=O)c1C(=O)OC`, the composite z-score in [1] was 1.28; in test [5] it was 3.14; in [7], -0.147; in test [8], 0.387; in test [9] it was 0.524; in test [10], -0.111. The composite z-score in [11] is 0.787; in test [12] it was -0.0956; in test [13], -0.553; in [15], 0.572; in test [16] it was 0.0908; in test [17] it was -0.0867. For the same compound, the composite z-score came to 0.92 in test [18], 0.135 in test [19] and 0.268 in test [20]. The z-score is 0.102 (inactive) in [2]; -0.279 (inactive) in test [3]; -1.45 (inactive) in test [4]; -0.0178 (inactive) in test [6]; -0.311 (inactive) in [14].

For `COC(=O)[C@@]1(Cc2ccc(OC)cc2)[C@H]2c3cc(C(=O)N4CCCC4)n(Cc4cccc5ccccc45)c3C[C@H]2CN1C(=O)c1ccccc1`, the composite z-score was -0.88 in [1]; 3.02 in test [5]; 0.0082 in test [7]; 0.15 in test [8]; 0.981 in [9]; 0.087 in test [10]. The composite z-score was 0.654 in test [11]; 0.741 in test [12]; 1.08 in test [13]; 0.821 in [15]; 0.407 in test [16]; -0.282 in test [17]. For the same compound, the composite z-score was 0.293 in test [18], -0.724 in [19] and 0.849 in test [20]. Further, the z-score is 0.221 (inactive) in [2]; 1.82 (inactive) in test [3]; 2.29 (inactive) in test [4]; 0.0929 (inactive) in [6]; -0.261 (inactive) in test [14].

Turning to `O=C1O[C@@H](c2ccccc2)[C@@H](c2ccccc2)N2[C@@H](c3ccc(OCCO)cc3)[C@]3(C(=O)Nc4ccccc43)[C@@H](C(=O)O)[C@H]12`, the composite z-score in [1] is 0.194; in test [5], 3.09; in [7] it was 0.176; in [8], -0.179; in [9], -0.239; in [10], 0.247. Moreover, the composite z-score in [11] is 0.327; in test [12] it was -0.483; in [13], 0.273; in test [15] it was 0.119; in [16], -0.739; in test [17], -0.38. Further, the composite z-score in test [18] is -0.415; in test [19], -0.32; in test [20] it was 0.758. Moreover, the z-score in [2] is 0.264 (inactive); in test [3] it was -0.272 (inactive); in test [4], -0.219 (inactive); in test [6] it was 0.852 (inactive); in test [14], -0.715 (inactive).
